# In the supplement of paper PMC8728848:
# Many of the other results were omitted from the sample, so the strongest signals are more common in it than they were.
# What was measured:
# Test in all cases: glycan array binding signal (z-score within array); higher = stronger binding
# Settings in all cases: glycan notation: IUPAC condensed, linker removed
# [1] = target: Fuc(a1-2)Gal(b1-3)GlcNAc(b1-3)Gal(b1-4)Glc
# How it was run: (§1)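 Negative Z-scores can be read as non-binding. The Z-score is calculated within each array and then averaged across arrays of one protein sequence at different concentrations or buffers and across linkers. Arrays, 3228 in all, were curated from the Consortium for Functional Glycomics database and kept only where the protein sequence was available.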
# [2] = target: Fuc(a1-2)Gal(b1-3)GlcNAc(b1-3)[Gal(b1-4)GlcNAc(b1-6)]Gal(b1-4)Glc
# How it was run: as §1
# [3] = target: Fuc(a1-2)Gal(b1-3)[Fuc(a1-4)]GlcNAc(b1-2)Man(a1-3)[Fuc(a1-2)Gal(b1-3)[Fuc(a1-4)]GlcNAc(b1-2)Man(a1-6)]Man(b1-4)GlcNAc(b1-4)GlcNAc
# How it was run: as §1
# Fuc(a1-2)Gal(b1-4)Glc6S = target: Fuc(a1-2)Gal(b1-4)Glc6S
# How it was run: as §1
# [4] = target: Fuc(a1-2)Gal(b1-4)[Fuc(a1-3)]GlcNAc(b1-2)Man(a1-3)[Fuc(a1-2)Gal(b1-4)[Fuc(a1-3)]GlcNAc(b1-2)Man(a1-6)]Man(b1-4)GlcNAc(b1-4)GlcNAc
# How it was run: as §1
# [5] = target: Fuc(a1-2)Gal(b1-4)[Fuc(a1-3)]GlcNAc(b1-2)[Fuc(a1-2)Gal(b1-4)[Fuc(a1-3)]GlcNAc(b1-4)]Man(a1-3)[Fuc(a1-2)Gal(b1-4)[Fuc(a1-3)]GlcNAc(b1-2)Man(a1-6)]Man(b1-4)GlcNAc(b1-4)GlcNAc
# How it was run: as §1
# [6] = target: Fuc(a1-2)[Gal(a1-3)]Gal(b1-3)GlcNAc(b1-2)Man(a1-3)[Fuc(a1-2)[Gal(a1-3)]Gal(b1-3)GlcNAc(b1-2)Man(a1-6)]Man(b1-4)GlcNAc(b1-4)[Fuc(a1-6)]GlcNAc
# How it was run: as §1
# [7] = target: Fuc(a1-2)[GalNAc(a1-3)]Gal
# How it was run: as §1
# [8] = target: Gal(a1-3)Gal(b1-4)GlcNAc(b1-3)GalNAc
# How it was run: as §1
# [9] = target: Gal(b1-3)GalNAc(b1-3)Gal(a1-4)Gal(b1-4)Glc
# How it was run: as §1
# [10] = target: Gal(b1-3)GalNAc(b1-4)[Neu5Ac(a2-3)]Gal(b1-4)Glc
# How it was run: as §1
# [11] = target: Gal(b1-3)GlcNAc(b1-3)Gal(b1-4)GlcNAc(b1-6)[Gal(b1-3)GlcNAc(b1-3)]Gal(b1-4)Glc
# How it was run: as §1
# [12] = target: Gal(b1-3)GlcNAc(b1-6)Gal(b1-4)GlcNAc
# How it was run: as §1
# [13] = target: Gal(b1-3)[Neu5Ac(b2-6)]GalNAc
# How it was run: as §1
# Gal(b1-4)GlcNAc = target: Gal(b1-4)GlcNAc
# How it was run: as §1
# Gal3S(b1-4)Glc6S = target: Gal3S(b1-4)Glc6S
# How it was run: as §1
# Gal6S(b1-3)GlcNAc6S = target: Gal6S(b1-3)GlcNAc6S
# How it was run: as §1
# GlcA(b1-3)GlcNAc = target: GlcA(b1-3)GlcNAc
# How it was run: as §1
# [14] = target: GlcNAc(a1-4)Gal(b1-4)GlcNAc(b1-3)Gal(b1-4)GlcNAc
# How it was run: as §1
# [15] = target: GlcNAc(b1-2)Gal(b1-3)GalNAc
# How it was run: as §1
# [16] = target: GlcNAc(b1-3)Gal(b1-3)GalNAc
# How it was run: as §1
# [17] = target: GlcNAc(b1-3)Gal(b1-4)GlcNAc
# How it was run: as §1
# [18] = target: Man(a1-2)Man(a1-6)[Man(a1-3)]Man(a1-6)[Man(a1-2)Man(a1-2)Man(a1-3)]Man(b1-4)GlcNAc(b1-4)GlcNAc
# How it was run: as §1
# Neu5Ac(a2-3)Gal = target: Neu5Ac(a2-3)Gal
# How it was run: as §1
# [19] = target: Neu5Ac(a2-3)Gal(b1-3)GalNAc(b1-4)[Neu5Ac(a2-3)]Gal(b1-4)Glc
# How it was run: as §1
# [20] = target: Neu5Ac(a2-3)Gal(b1-3)[Fuc(a1-4)]GlcNAc(b1-3)Gal(b1-3)[Fuc(a1-4)]GlcNAc
# How it was run: as §1
# [21] = target: Neu5Ac(a2-3)Gal(b1-4)GlcNAc(b1-3)Gal
# How it was run: as §1
# [22] = target: Neu5Ac(a2-3)Gal(b1-4)GlcNAc(b1-6)[Gal(b1-3)]GalNAc
# How it was run: as §1
# [23] = target: Neu5Ac(a2-3)Gal(b1-4)[Fuc(a1-3)]GlcNAc(b1-3)Gal(b1-4)GlcNAc
# How it was run: as §1
# [24] = target: Neu5Ac(a2-6)Gal(b1-4)GlcNAc(b1-2)Man(a1-3)[Neu5Ac(a2-6)Gal(b1-4)GlcNAc(b1-2)Man(a1-6)]Man(b1-4)GlcNAc(b1-4)GlcNAc
# How it was run: as §1
# [25] = target: Neu5Ac(a2-8)Neu5Ac(a2-3)Gal(b1-3)GalNAc(b1-4)[Neu5Ac(a2-8)Neu5Ac(a2-3)]Gal(b1-4)Glc
# How it was run: as §1
# Neu5Ac(b2-6)GalNAc = target: Neu5Ac(b2-6)GalNAc
# How it was run: as §1
# [26] = target: Neu5Gc(a2-3)Gal(b1-3)GlcNAc
# How it was run: as §1
# [27] = target: Neu5Gc(a2-3)Gal(b1-4)GlcNAc
# How it was run: as §1
# [28] = target: Neu5Gc(b2-6)Gal(b1-4)GlcNAc
# How it was run: as §1
binder,measurement,setting,value
"MFG-E8 (Homo sapiens), Q08431 (protein) MPRPRLLAALCGALLCAPSLLVALDICSKNPCHNGGLCEEISQEVRGDVFPSYTCTCLKGYAGNHCETKCVEPLGLENGNIANSQIAASSVRVTFLGLQHWVPELARLNRAGMVNAWTPSSNDDNPWIQVNLLRRMWVTGVVTQGASRLASHEYLKAFKVAYSLNGHEFDFIHDVNKKHKEFVGNWNKNAVHVNLFETPVEAQYVRLYPTSCHTACTLRFELLGCELNGCANPLGLKNNSIPDKQITASSSYKTWGLHLFSWNPSYARLDKQGNFNAWVAGSYGNDQWLQVDLGSSKEVTGIITQGARNFGSVQFVASYKVAYSNDSANWTEYQDPRTGSSKIFPGNWDNHSHKKNLFETPILARYVRILPVAWHNRIALRLELLGC",glycan array binding signal (z-score),[1],-0.126
same,glycan array binding signal (z-score),[2],-0.539
same,glycan array binding signal (z-score),[3],2.2
same,glycan array binding signal (z-score),Fuc(a1-2)Gal(b1-4)Glc6S,-0.507
same,glycan array binding signal (z-score),[4],2.88
same,glycan array binding signal (z-score),[5],2.94
same,glycan array binding signal (z-score),[6],-0.115
same,glycan array binding signal (z-score),[7],-0.746
same,glycan array binding signal (z-score),[8],-0.233
same,glycan array binding signal (z-score),[9],-0.572
same,glycan array binding signal (z-score),[10],-0.7
same,glycan array binding signal (z-score),[11],2.38
same,glycan array binding signal (z-score),[12],-0.672
same,glycan array binding signal (z-score),[13],0.07
same,glycan array binding signal (z-score),Gal(b1-4)GlcNAc,-0.753
same,glycan array binding signal (z-score),Gal3S(b1-4)Glc6S,6.38
same,glycan array binding signal (z-score),Gal6S(b1-3)GlcNAc6S,3.63
same,glycan array binding signal (z-score),GlcA(b1-3)GlcNAc,0.43
same,glycan array binding signal (z-score),[14],3.21
same,glycan array binding signal (z-score),[15],-0.68
same,glycan array binding signal (z-score),[16],0.268
same,glycan array binding signal (z-score),[17],-0.62
same,glycan array binding signal (z-score),[18],2.16
same,glycan array binding signal (z-score),Neu5Ac(a2-3)Gal,-0.156
same,glycan array binding signal (z-score),[19],1.61
same,glycan array binding signal (z-score),[20],1.24
same,glycan array binding signal (z-score),[21],0.052
same,glycan array binding signal (z-score),[22],-0.167
same,glycan array binding signal (z-score),[23],-0.126
same,glycan array binding signal (z-score),[24],1.09
same,glycan array binding signal (z-score),[25],-0.776
same,glycan array binding signal (z-score),Neu5Ac(b2-6)GalNAc,1.84
same,glycan array binding signal (z-score),[26],-0.636
same,glycan array binding signal (z-score),[27],1
same,glycan array binding signal (z-score),[28],-0.408
